Experimental findings from PubChem BioAssay (NCI) are described below.

About 83,000 compounds went through this panel and 20% of them were active in at least one assay; those are over-represented in the sample as a whole.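 Negative percent growth values reflect cell death: -40 means 40% of the cells present at the start died, and -100 means all died.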 Values without a mark were called inactive. Activity calls are given as the source filed them. How the source made its calls: active means growth percent below 10; inactive means the rest.

Holding throughout (assay): NCI-60 one-dose screen, 48 h (100 = growth as untreated, 0 = no growth, -100 = all killed)
Common to all, as to details: 10 µM

The test system of experiment [1] is DU-145 prostate.
The test system of experiment [2] is K-562 leukemia.
The subject of experiment [3] is MDA-MB-231 breast.
Experiment [4] deals with RXF 393 renal.
For experiment [5], the system named is SF-268 CNS.
In experiment [6] the test system is SF-295 CNS.
Experiment [7] deals with SF-539 CNS.
Experiment [8] relates to UACC-257 melanoma.
Experiment [9] concerns M14 melanoma.
The subject of experiment [10] is HCT-15 colon.
Experiment [11] relates to HT29 colon.
Experiment [12] deals with SNB-75 CNS.
Experiment [13] has as its system SNB-19 CNS.
For experiment [14], the system named is U251 CNS.
Experiment [15] has as its system SK-MEL-5 melanoma.
The test system of experiment [16] is UACC-62 melanoma.
In experiment [17] the test system is LOX IMVI melanoma.
The test system of experiment [18] is SK-MEL-28 melanoma.
Experiment [19] deals with PC-3 prostate.

`CCN(CC)CC(O)CNc1ccnc2cc(Cl)c(Cl)cc12` (stereo not drawn): the growth in [1] was 92.6%; in experiment [2], 77.7%; in experiment [3] it was 60%; in experiment [4] it was 81.5%; in experiment [5], 83.2%; in [6], 97.9%. Further, the growth was 95.5% in [7]; 101% in experiment [8]; 106% in experiment [9]; 69.5% in experiment [10]; 77.6% in experiment [11]; 92.9% in [12]. The growth was 110% in [13]; 75.4% in experiment [14]; 84.7% in experiment [15]; 92.8% in experiment [16]; 73.9% in experiment [17]; 97.6% in experiment [18].

For the compound `Oc1ccc(Cn2cc3c(c2-c2ccccc2)CCc2cnoc2-3)cc1`, the growth in experiment [1] was 106%; in [2], 70%; in [3], 81.5%; in [4], 110%; in experiment [5], 106%; in experiment [6] it was 82%. In addition, the growth was 94.5% in experiment [7]; 92.2% in experiment [8]; 89.5% in experiment [9]; 100% in experiment [10]; 91.9% in [12]; 99.2% in experiment [13]. In addition, the growth in experiment [14] is 88.9%; in experiment [19], 87.3%; in experiment [15], 89.9%; in experiment [16] it was 70.3%; in experiment [17], 88.7%; in [18], 101%.

For `CC1(C)CC(=O)c2c(nc3ccc(Cl)cc3c2-c2ccccc2)C1`, the growth is 106% in [1]; 55.7% in experiment [2]; 85% in [3]; 3.11% (active) in experiment [4]; 90.9% in experiment [5]; 76% in [6]. Besides, the growth in [7] was 97.9%; in [8] it was 106%; in experiment [9] it was 99.9%; in experiment [10] it was 81.3%; in [11], 98.6%; in [12], 95.7%. The growth in [13] is 90%; in experiment [14] it was 102%; in experiment [19], 48.7%; in [15], 73%; in experiment [16] it was 75.3%; in experiment [17], 93.4%. For the same compound, the growth in experiment [18] is 174%.

Consider `O=C1/C(=C/c2cccs2)CCC/C1=C\c1cccs1`, for which the growth in experiment [1] is 92.9%; in experiment [2] it was 94.8%; in experiment [4] it was 91.9%; in experiment [5], 96.2%; in experiment [6] it was 104%; in experiment [7], 100%. The growth in experiment [8] was 96.9%; in experiment [9], 87.5%; in experiment [10] it was 78.9%; in experiment [11], 73.9%; in experiment [12], 110%; in [13], 105%. Besides, the growth in experiment [14] is 83.8%; in experiment [19], 89.6%; in experiment [15], 83%; in experiment [16], 77%; in [17], 92.4%; in experiment [18] it was 102%.

Turning to `COc1ccc(-c2nc(SCC(=O)c3ccc(Br)cc3)[nH]c(=O)c2C#N)cc1`, the growth is 103% in [1]; 96.1% in experiment [2]; 105% in experiment [3]; 106% in [4]; 96.2% in [5]; 100% in [6]. Further, the growth in [7] is 111%; in [8] it was 111%; in experiment [9], 98.5%; in experiment [10], 112%; in experiment [12], 103%; in experiment [13], 109%. In addition, the growth in experiment [14] is 109%; in experiment [19], 95.1%; in experiment [15] it was 110%; in experiment [16], 104%; in [17], 102%; in experiment [18], 115%.

With `O=[N+]([O-])c1ccc(-c2nc(-c3ccccc3)c(-c3ccccc3)n2-c2ccccc2)cc1`, the growth is 49.4% in experiment [1]; -25% (active) in [2]; 14.3% in [3]; 73.9% in [4]; 65.8% in [5]; 16.6% in experiment [6]. Moreover, the growth is 57.8% in experiment [7]; 57.4% in [8]; 49.6% in [9]; 12% in experiment [10]; 16.1% in experiment [11]; 80.4% in [12]. For the same compound, the growth in experiment [14] was 32.5%; in experiment [19] it was -6.15% (active); in experiment [15], 61.9%; in experiment [16] it was 30.9%; in experiment [17], 18.8%; in experiment [18], 67.6%.

Regarding `Cc1ccc(S(=O)(=O)N2CCc3ccccc3CC2)cc1`, the growth is 84.1% in [1]; 63.9% in experiment [2]; 83.7% in experiment [3]; 80.3% in experiment [4]; 97.5% in [5]; 73% in experiment [6]. In addition, the growth was 97% in experiment [7]; 52.7% in [8]; 80.6% in experiment [9]; 78.4% in [10]; 91.8% in experiment [11]; 78.6% in experiment [12]. In addition, the growth in experiment [13] was 68%; in experiment [14], 56.3%; in experiment [19], 36.4%; in experiment [15], 46.1%; in [16], 74.1%; in experiment [17], 76.4%. Besides, the growth in experiment [18] was 94.6%.

Turning to `CC1(C)CCc2cc(-c3ccn(S(=O)(=O)c4ccc(Cl)cc4)n3)ccc2O1`, the growth is 88.3% in experiment [1]; 52.4% in experiment [2]; 76.4% in experiment [3]; 89% in experiment [4]; 90.7% in [5]; 78.7% in [6]. In addition, the growth in [7] is 101%; in experiment [8] it was 64.9%; in experiment [9] it was 80.1%; in experiment [11] it was 70.9%; in experiment [12], 92.3%; in experiment [13], 100%. Moreover, the growth in [14] is 74.2%; in experiment [19], 56.8%; in experiment [15], 47.2%; in [16] it was 75%; in experiment [17], 72.2%; in experiment [18], 94.7%.

As to `CCOc1nc(-c2ccccc2)cc2c(O)c(C(=O)N/N=C/c3ccc(OC)cc3)[nH]c(=O)c12`, the growth was 122% in experiment [1]; 74.4% in experiment [2]; 126% in [3]; 6.86% (active) in experiment [4]; 112% in [5]; 91% in [6]. Moreover, the growth is 93.2% in experiment [7]; 130% in experiment [8]; 110% in [9]; 110% in experiment [10]; 108% in [11]; 91.7% in experiment [12]. The growth is 96.9% in [13]; 100% in [14]; 88% in experiment [19]; 53.5% in experiment [15]; 104% in experiment [16]; 114% in experiment [17]. In experiment [18], the growth was 114%.

As to `Cn1c(=O)c2[nH]c(C(O)c3ccc(Cl)cc3)nc2n(C)c1=O` (stereo not drawn), the growth is 104% in experiment [1]; 113% in [2]; 100% in experiment [3]; 120% in [4]; 104% in [5]; 104% in experiment [6]. Besides, the growth in [7] is 105%; in experiment [8], 97.7%; in experiment [9], 90.6%; in experiment [10], 102%; in experiment [11], 105%; in experiment [12], 80.2%. Moreover, the growth was 95.8% in [13]; 99.5% in experiment [14]; 87.9% in experiment [19]; 107% in [15]; 93.6% in experiment [16]; 96.6% in experiment [17]. Further, the growth in [18] is 108%.

Consider `COc1ccc(Cn2cc3c(c2-c2ccccc2)CC(C)(C)c2cnoc2-3)cc1`, for which the growth in experiment [1] was 37.6%; in experiment [2], 18%; in experiment [3], 57.6%; in experiment [4] it was 20.3%; in experiment [5], 40.9%; in experiment [6] it was -10.7% (active). Further, the growth in [7] was 6.34% (active); in experiment [8], 58.3%; in experiment [9] it was 40.1%; in experiment [10], 34.8%; in [11], 12.5%; in experiment [12], 13.1%. Moreover, the growth in [13] is 55.2%; in [14], 43.8%; in [15], 13.1%; in experiment [16], 54.6%; in experiment [17], 35.1%; in experiment [18], 58.7%.

`Cn1c(N)c(N=Cc2ccccc2)c(=O)n(C)c1=O`: the growth in [1] was 124%; in experiment [2], 95.8%; in [3] it was 98.8%; in [4], 121%; in [5] it was 110%; in [6], 124%. Moreover, the growth was 119% in experiment [7]; 108% in [8]; 98.7% in experiment [9]; 103% in experiment [10]; 91.4% in [12]; 105% in experiment [13]. In addition, the growth in experiment [14] is 110%; in experiment [15], 108%; in [16] it was 115%; in [17], 104%; in [18], 110%.

In the case of `CCN(CC)CC(O)Cc1ccc(OC)cc1` (stereo not drawn), the growth in [1] was 115%; in experiment [2], 101%; in experiment [3] it was 105%; in experiment [4], 106%; in experiment [5], 114%; in experiment [6], 109%. The growth in experiment [7] was 97.4%; in [8] it was 113%; in experiment [9] it was 116%; in experiment [10], 108%; in [11], 103%; in [12], 102%. Also, the growth in experiment [14] was 108%; in [19] it was 96.5%; in experiment [15] it was 100%; in [16], 111%; in experiment [17], 102%; in [18], 116%.

For `N#C/C(=C\N1C(=O)/C(=C/c2cccc([N+](=O)[O-])c2)SC1=S)c1nc2ccccc2s1`, the growth in experiment [1] was 99.6%; in [2], 77.1%; in experiment [3] it was 79.7%; in experiment [4] it was 105%; in experiment [5], 85.3%; in experiment [6], 86.9%. The growth in [7] is 80.3%; in experiment [8] it was 68.3%; in experiment [9], 81%; in [10] it was 95%; in experiment [12], 82.5%; in [13], 88.8%. For the same compound, the growth in experiment [14] was 69%; in experiment [19], 83.5%; in experiment [15] it was 64.6%; in experiment [16], 63.3%; in experiment [17] it was 79.8%; in experiment [18], 92.4%.

In the case of `COc1ccc(NC(=O)CCn2cnc3c(cc(-c4ccccc4)n3-c3ccccc3)c2=O)cc1`, the growth in experiment [1] is 97.1%; in experiment [2] it was 90.6%; in [4], 64.4%; in experiment [5], 24.5%; in experiment [6], 81.5%; in experiment [7], 47.3%. Besides, the growth in experiment [8] is 13%; in experiment [9], 91.1%; in [10], 98.6%; in experiment [11], 102%; in experiment [12], -10.5% (active); in [13] it was 57.2%. The growth was 77.4% in [14]; 86.6% in experiment [19]; 91% in [15]; 92.4% in [16]; 66.4% in [17]; 101% in experiment [18].
